# Out of some 3,300 compounds screened, fewer than 10 were called active.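 The calls were made as follows: active = growth inhibition above 90% in viable cell count at a single dose; inactive = growth inhibition below 90%.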 A selection follows.
# Assay: HT29 colon tumor cell growth inhibition, primary screen, imaging, high content imaging, 24 h, CellTiter-Glo (AID 770);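 as to condensed nuclei: share of cells whose nuclear area falls below control median minus 1.5 SD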
# Conditions: HT29 cell number by imaging, at 10 µM, stronger effect = higher value; for condensed nuclei: measured here: percent cells with condensed nuclei
# [1] = measured here: ATP CellTiter-Glo viability
SMILES,growth inhibition,growth inhibition [1] [%],condensed nuclei [%]
Cc1nc(Nc2ncc3c(n2)CCCC3=O)nc2ccccc12,-21.1% (inactive),-26.2,3.04
CN(C)C(=O)COn1c(SCC(=O)N(C)C)nc2ccccc2c1=O,100% (active),-74.5,7.94
C1CCC(C(CC2CCCCN2)C2CCCCC2)CC1 (stereo not drawn),99.3% (active),97.5,30.1
Cc1ccc(C(=O)C2=C(O)C(=O)N(CCN3CCOCC3)C2c2ccccn2)o1 (stereo not drawn),20.8% (inactive),0.76,4.96
OCCN1CCN(CCCN2c3ccccc3Sc3ccc(C(F)(F)F)cc32)CC1,89% (inactive),59.7,12.9
COc1ccc(-c2onc(C)c2-c2ccccc2)c(O)c1,25.2% (inactive),-2.05,4.31
Cn1c(SCC(=O)N2CCOCC2)nnc1-c1ccc(Cl)cc1Cl,30.4% (inactive),-11.5,2.99
CSc1nncc(=O)[nH]1,-17.8% (inactive),10.8,1.83
CNC(=O)CC(C(=O)O)c1ccc(OC(C)C)cc1 (stereo not drawn),14% (inactive),5.18,2.97
N#CCSc1nc2c(cc1C#N)CCCCCC2,27.6% (inactive),16.5,3.85
O=C(NCCOCCOCCNC(=O)c1cccnc1)c1cccnc1,-50.5% (inactive),-16.6,2.66
CCCCCCOc1ccc(C(=O)n2cnc(N)n2)cc1,-1.14% (inactive),-15.8,1.48
COc1ccc(OC)c(C2NC(=O)c3sc(=S)n(-c4ccccc4)c3N2)c1 (stereo not drawn),36.6% (inactive),16.9,4.81
O=C(c1ccco1)N1CCN(CCOCCOc2cccc3ccccc23)CC1,-0.64% (inactive),-9.08,4.04
COc1cc(C)nc(N(C)S(=O)(=O)c2ccccc2Cl)n1,7.98% (inactive),-1.53,3.59
CC(C)c1cc(NCCCN2CCOCC2)n2c(nc3ccccc32)c1C#N,-4.17% (inactive),-7.5,5.23
Oc1oc(-c2ccccc2)nc1C=NCc1ccncc1,2.2% (inactive),-2.06,3.2
Cc1cc(N2C(=O)C(=O)/C(=C(/O)c3ccccc3)C2c2cccs2)no1 (stereo not drawn),-3.8% (inactive),-3.1,2.92
CCOc1ccc2c(C)nc(NC3=NC(C)(C)C=C(C)N3)nc2c1,18.5% (inactive),16.6,3.47

SMILES,growth inhibition,growth inhibition [1] [%],condensed nuclei [%]
Cc1cc(Cn2ccnc2)c(C)cc1Cn1ccnc1,13.6% (inactive),11.6,3.14
Cn1c(O)c(C=Nc2ccc(Cc3ccncc3)cc2)c(=O)n(C)c1=O,13.2% (inactive),-6.92,1.24
Cc1cc(=O)oc(C)c1C(=O)Nc1cccc2nonc12,38% (inactive),7.72,3.32
CCOC(=O)C1CCN(c2nc3ccccc3nc2C(C#N)C(=O)OC(C)COC)CC1 (stereo not drawn),-2.37% (inactive),11.6,15.8
CCCOc1ccc(Cc2nn[nH]n2)cc1,36.3% (inactive),4.03,4.59
CN(C)CCCN1c2ccccc2Sc2ccc(Cl)cc21,37.5% (inactive),25.5,5.79
CCOC(=O)c1cc(CC)sc1NC(=O)C1CC1,-8.79% (inactive),-9.23,2.27
CCCC(=O)N(Cc1cc2ccccc2[nH]c1=O)c1ccccc1OC,0.99% (inactive),5.4,3.75
CCOC(=O)/C=c1\s/c(=C(\C#N)C(=O)OCC)n(-c2ccccc2)c1=O,-8.81% (inactive),-10.2,2.51
CCOC(=O)C1CCCN(c2nc3ccccc3nc2C(C#N)C(=O)OCCOC)C1 (stereo not drawn),49.2% (inactive),70,9.83
CCc1cc(=O)oc2cc(C)c(CN3CCCC3)c(O)c12,22.4% (inactive),0.04,4.19
C=CCc1c(C)nc(SCCC)[nH]c1=O,-39.5% (inactive),9.14,4.83
Cc1ccc(C2C(C(=O)c3cc4ccccc4o3)=C(O)C(=O)N2CCN(C)C)o1 (stereo not drawn),-17.9% (inactive),-1.01,2.37
CC(=Nc1ccc(C)c(C)c1)C1=C(O)CCC1=O,6.59% (inactive),-5.94,3.62
Cc1cc(OCC(=O)Nc2ccc3oc(-c4ccncc4)nc3c2)ccc1Cl,-2.56% (inactive),-0.21,2.42
CCCOc1ccc(C2NC(=O)NC2=O)cc1 (stereo not drawn),10.6% (inactive),-11.9,16
O=C(c1cccc2ccccc12)N1CCC(N2CCN(c3ccccc3)CC2)CC1,-27.1% (inactive),-18.2,3.56
CCc1cc(=O)oc2c(CN3CCN(C)CC3)c(O)c(Cl)cc12,52.2% (inactive),-8.76,4.11
COc1ccc(-n2ccc(=O)c3c2CCCC3=O)cc1,-18.6% (inactive),1.93,3.07

SMILES,growth inhibition,growth inhibition [1] [%],condensed nuclei [%]
COc1ccc(OC)c(C2/C(=C(\O)c3ccc(OC)c(Cl)c3)C(=O)C(=O)N2CCN(C)C)c1 (stereo not drawn),-11.2% (inactive),-7.25,3.18
CC1(C)CC(=O)C2=C(C1)N(Cc1ccco1)C(=O)C2(O)C(F)(F)F (stereo not drawn),11% (inactive),-21.1,2.44
CCOC(=O)N1CCN(c2ncnc3c2cnn3-c2ccc(OC)cc2)CC1,17% (inactive),5.78,3.96
COc1cccc(C2/C(=C(\O)c3ccc4c(c3)OCCO4)C(=O)C(=O)N2CCN(C)C)c1 (stereo not drawn),2.52% (inactive),-0.26,1.83
Cc1ccc(N(CN2C(=O)NC(C)(C)C2=O)CN2C(=O)NC(C)(C)C2=O)cc1,24.1% (inactive),-7.36,3.39
Cc1ccc2[nH]c3c(N4CCCCCC4)ncnc3c2c1,74.2% (inactive),38.6,5.98
Cc1nc2sc(C#N)c(N)c2c2c1CCCC2,-26.7% (inactive),-6.54,1.98
CC1CCN(c2[nH]c(=S)c(C#N)c3c2CCCC3)CC1,2.28% (inactive),-10.9,1.9
COC(=O)C(NC(C)=O)(Nc1ccccc1)C(=O)OC,-24.8% (inactive),-9.05,3.37
CN1CCN(/C=N/c2sc3c(c2C#N)CCCCC3)CC1,45.9% (inactive),15.9,4.6
CC(C)Sc1nc(N2CCCC2)c2c(c1C#N)CC(C)(C)OC2,-32.3% (inactive),-22.9,2.77
CCOP(=O)(c1ccccc1)C1(C#N)CCCC1 (stereo not drawn),-30.7% (inactive),-12.2,4.43
COC(=O)c1cc(Br)c(=O)n(Cc2cccnc2)c1,6.29% (inactive),-14.1,1.99
O=C(NCc1ccccn1)c1ccc(=O)oc1,3.8% (inactive),-10.6,2.33
Nc1ccc2oc(-c3ccccc3Cl)nc2c1,26.7% (inactive),5.57,11.4
COc1ccc(OC)c(C2/C(=C(/O)c3ccccc3)C(=O)C(=O)N2Cc2ccco2)c1 (stereo not drawn),11.9% (inactive),-6.75,4.83
COc1cccc(NC(=O)c2cc(C(=O)Nc3cccc(OC)c3)n(C)n2)c1,-5.68% (inactive),22.7,6.71
CC1(C)NC(=O)N(CC(O)COc2cc3ccccc3cc2C(=O)N2CCCCC2)C1=O (stereo not drawn),23.3% (inactive),-6.38,4.21

# From PubChem BioAssay AID770 (SRMLSC, 2007)
